Measured values taken from PubChem BioAssay AID1159580 (chemical genetic matrix, 2015).
The campaign covered roughly 5,500 compounds. About 2,000 (36%) were called active. Not shown: some 18% with an inconclusive outcome. Rule as the data show it: active = normalized growth mostly below about 0.91 (no sharp cut-off); inconclusive = no clear call, values can overlap the other calls; inactive = mostly above about 0.92. Some of the results follow.

Test: chemical genetic growth profiling, strain panel (AID 1159580);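 also: tested at 20 µM; growth read once vehicle control cultures reached saturation at 30 °C; 1 = growth at the plate median or of vehicle wells; lower values mean less growth of the strain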
Details: S. cerevisiae deletion strains, growth OD

Measured: normalized growth

CSc1nc(N)c2ncn([C@@H]3O[C@H](COP(=O)(O)OP(=O)(O)O)[C@H](O)C3O)c2n1 (stereo partly drawn)
inactive: locus YAL013W, strain DEP1, stronger effect = lower value 1.01 | locus YAL040C, strain CLN3, stronger effect = lower value 1.01 | locus YCL061C, strain MRC1 (second series), stronger effect = lower value 1.01 | locus YDR363W, strain ESC2, stronger effect = lower value 1.04 | locus YER002W, strain NOP16, stronger effect = lower value 1 | locus YJR075W, strain HOC1, stronger effect = lower value 1.03 | locus YNL153C, strain GIM3, stronger effect = lower value 1.03 | locus YNL175C, strain NOP13, stronger effect = lower value 1.02 | locus YNL197C, strain WHI3, stronger effect = lower value 0.99 | locus YNL224C, strain SQS1, stronger effect = lower value 0.998 | locus YOR083W, strain WHI5 (second series), stronger effect = lower value 1.02 | locus YPL055C, strain LGE1, stronger effect = lower value 1.02 | locus YPL241C, strain CIN2, stronger effect = lower value 1
